Only some compounds are listed: those with a hit (about 11% of all), similar ones and a draw of the others.
AmpC no deterg – qHTS Inhibitors of AmpC Beta-Lactamase (assay without detergent); AmpC nitrocefin hydrolysis, absorbance 480 nm, 0.0001% Triton; P00811; 0.52% of 330,000 active; Potency, µM (doses to about 57.1 µM), for inactives: top-dose activity change, negative = inhibition, actives largely listed as inhibitors; AID 485341, 2010;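 also: plate controls were no compound for no effect and no enzyme for full effect; nearly all actives have a fitted effect of over 20% in size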
Target sequence (P00811 whole entry, looked up): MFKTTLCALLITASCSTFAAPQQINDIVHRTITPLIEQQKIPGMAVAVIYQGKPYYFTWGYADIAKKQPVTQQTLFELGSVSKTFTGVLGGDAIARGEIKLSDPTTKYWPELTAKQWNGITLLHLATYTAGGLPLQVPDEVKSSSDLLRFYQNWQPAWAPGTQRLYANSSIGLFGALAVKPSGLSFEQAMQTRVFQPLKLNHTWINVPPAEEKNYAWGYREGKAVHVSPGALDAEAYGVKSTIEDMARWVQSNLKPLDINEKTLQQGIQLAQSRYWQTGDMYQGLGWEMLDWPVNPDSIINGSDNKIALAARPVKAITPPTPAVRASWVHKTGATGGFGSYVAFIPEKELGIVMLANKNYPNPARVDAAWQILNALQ
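20 mM phosphate pH 7.0 + 0.01% (detergent screen) or 0.0001% Triton X-100; 5.3 nM AmpC reagent; cpd preinc 15 min RT; nitrocefin (800 uM stock) to start; A480 q20 s × 4 min; Activity was normalised to no-enzyme and no-compound control wells.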
AMA1-RON2 inh – qHTS for Inhibitors of AMA1-RON; Towards Development of Antimalarial Drug Lead: Primary Screen | Plasmodium falciparum AMA1 (3D7) - RON2 peptide interaction | AlphaScreen AMA1-biotinylated RON2 peptide binding | Potency, µM (series often up to 58.2 µM), without a hit: at the highest dose activity change, negative = inhibition, hits mostly inhibitors | 0.2% of 360,000 active | AID 720542, 2013;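 also: 0% = vehicle wells and -100% = peptide control; nearly all actives have a fitted effect of over 45% in size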
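AMA1 (3D7) with his tag at 25 nM final met compounds first, then biotinylated RON2 peptide at 25 nM; detection used donor plus acceptor beads, 10 µg/mL apiece, read by AlphaScreen after 30 min at room temperature.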
Pf growth 96h – Primary qHTS for delayed death inhibitors of the malarial parasite plastid, 96 hour incubation. 6.9% of 320,000 active. AID 504834, 2011. Potency, µM (highest dose often 28.7 µM), without a hit: at the highest dose activity change, negative = inhibition, most hits filed as inhibitors. P. falciparum luciferase reporter growth, 96 h
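Plates of compound plus infected erythrocytes (2% hematocrit, 0.05% parasitemia final) incubate 96 hours, 37 C, 5% CO2. Detection reagent added; reduced luminescence from the parasites' luciferase reporter flags inhibition.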
HCV inh – qHTS Assay for Inhibitors of Hepatitis C Virus (HCV) | Huh7.5.1 HCVcc-Cre infection, luciferase reporter, 44 h | 3.4% of 340,000 active | Potency, µM (highest dose often 41.8 µM), without a hit: at the highest dose activity change, negative = inhibition, usual class: inhibitors
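Whole-lifecycle infectious HCVcc-Cre system; cells 1,000/well, compound then virus (~0.5 moi) added 4 h after plating, 44 h culture. Luciferase read 15 sec following 15 min substrate incubation, room temp.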
AmpC detergent – qHTS Inhibitors of AmpC Beta-Lactamase (assay with detergent). P00811. AmpC hydrolysis of nitrocefin, absorbance 480 nm, 0.01% Triton. Potency, µM (highest dose often 114 µM), without a hit: at the highest dose activity change, negative = inhibition, hits mostly inhibitors. 0.041% of 370,000 active. AID 485294, 2010;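 also: 0% = no-compound wells and -100% = no-enzyme wells; nearly all actives have a fitted effect of over 25% in size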
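20 mM phosphate pH 7.0 + 0.01% (detergent screen) or 0.0001% Triton X-100; 5.3 nM AmpC reagent; cpd preinc 15 min RT; nitrocefin (800 uM stock) to start; A480 q20 s × 4 min; Activity was normalised to no-enzyme and no-compound control wells.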
Pf growth 48h – Primary qHTS for delayed death inhibitors of the malarial parasite plastid, 48 hour incubation; P. falciparum luciferase growth in erythrocytes, 48 h; Potency, µM (highest dose often 28.7 µM), inactives show at the top dose activity change, negative = inhibition, actives largely listed as inhibitors; 5.9% of 310,000 active
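Here the parasites carry a stable luciferase gene and grow inside erythrocytes in Albumax-based RPMI medium with compound for one erythrocytic cycle. Activity is scored as loss of luminescent signal.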
* hit, by the source's call; ? = inconclusive; nt = no result given; [ ] = remark or other dose. Calls follow the shape of the dose curve; as a rule, active = well fitted curve in the direction sought with a large enough effect; inconclusive = small, poorly fitted or top-dose-only effect, or another doubt; inactive = no such curve, though single readings can be large; an effect the other way counts as inactive or inconclusive. Unless noted, % is scaled to controls: 0 for no effect and ±100 for the full control effect; potency is read from the fitted curve at half-maximal effect.

SMILES | AmpC no deterg | AMA1-RON2 inh | Pf growth 96h | HCV inh | AmpC detergent | Pf growth 48h
O=C(N/N=C/c1cc([N+](=O)[O-])ccc1O)c1cccc2ccccc12 | -42% | nt | 27% | nt | -5% | 13µM*
CCc1c(C)sc(NC(=O)c2cc(CC(C)C)on2)c1C#N | -25% | 28% | 13µM* | -4% | -11% | nt
CC(=O)OC1CN2CCC1CC2 (stereo unspecified) | nt | nt | 4.8µM* | nt | nt | -5%
Cc1ccc(C)c(NC(=O)C(Cc2ccccc2)n2cccc2)c1 (stereo unspecified) | nt | nt | nt | nt | 25% | nt
CC(=O)c1ccc(NC(=O)c2sc(-n3nc(C)c(Cc4ccc5c(c4)OCO5)c3C)nc2C)cc1 | nt | nt | nt | nt | 16% | nt
Cc1ccc(Cn2c(CN3CCN(c4cccc(Cl)c4)CC3)nc3c2c(=O)n(C)c(=O)n3C)cc1 | nt | nt | nt | nt | -7% | nt
CCn1cc2nc(SCc3cc(C)ccc3C)n(CCc3ccccc3)c(=O)c2n1 | nt | nt | nt | nt | 5% | nt
O=c1oc2ccccc2cc1-c1csc(Nc2nc3c(F)cccc3s2)n1 | -36% | 39% | ? | 13µM* | ? | ?
CCCn1c(=O)c2sccc2n2c(CCCC(=O)Nc3ccc(Oc4ccc(Cl)cc4)cc3)nnc12 | nt | nt | nt | nt | 9% | nt
CCc1nc(=O)c(-c2ccccc2)c(C)n1-c1ccccc1 | -15% | 33% | 15% | 7% | -10% | 33%
CCCSc1nc2c(cnn2-c2ccc(Cl)cc2)c(=O)[nH]1 | -15% | -8% | ? | -22% | ? | nt
C=CCn1c(SCc2nc3ccccc3[nH]2)nnc1-c1ccccn1 | -11% | -12% | 10µM* | 7% | -7% | -8%
COc1ccc(NS(=O)(=O)c2cc(NC(=O)CCNC(C)=O)ccc2N2CCCCC2)cc1 | 222% | -6% | ? | ? | 1% | 9.3µM*
COc1ccc2c(c1)c1c(c(=O)n(-c3cccc(C)c3)c(=O)n1CC(=O)NCc1ccc(C)cc1)n2C | nt | nt | nt | nt | 8% | nt
CCN(Cc1ccccc1)C(=O)Cn1cc2c(n1)CCCC2 | 4.5µM* | -3% | 9% | 11% | -15% | 8%
Cc1ccc(S(=O)(=O)Nc2cc(Cl)c3oc4c(c3c2)C(=O)CC(C)(C)C4)cc1 | nt | nt | nt | nt | -3% | nt
COC(=O)C1=C(c2ccc(OCc3ccccc3)cc2)C[C@@H]2CC[C@H]1N2C(=O)NCc1ccc(OC)c(OC)c1 | 128% | 14% | ? | 10µM* | -6% | ?
CCN(CC)CCCNC(=O)c1[nH]c2ccccc2c1Sc1ccc(Cl)cc1 | 140% | -6% | 13µM* | ? | 6% | 13µM*
Cc1ccc(NS(=O)(=O)c2c(C)nc3sc(C)c(C)n3c2=O)cc1F | nt | nt | nt | nt | 0% | nt
CCC(C)C(=O)N[C@@H](c1ccccc1)[C@@H](O)C(=O)O[C@H]1C[C@@]2(O)[C@@H](OC(=O)c3ccccc3)C3[C@](C)(C(=O)[C@H](OC(C)=O)C(=C1C)C2(C)C)[C@@H](O)C[C@H]1OC[C@@]31OC(C)=O (stereo partly specified) | 185% | 1% | 0.23µM* | ? | ? | 0.47µM*
O=C(CN1C(=O)NC(Cc2c[nH]c3ccccc23)C1=O)Nc1cccc(S(=O)(=O)N2CCCCCC2)c1 (stereo unspecified) | -15% | -18% | ? | 10µM* | -14% | -20%
CCCc1noc(-c2ccc(NCc3ccc(C)cc3)c([N+](=O)[O-])c2)n1 | nt | nt | nt | nt | 33% | nt
CCOC(=O)c1c(NC(=O)CN(CC)CC)sc2c1CCN(C(=O)OCC)C2 | 57% | 37% | 8.3µM* | 2.8µM* | -3% | 9.3µM*
COc1ccc(NC(=O)CCc2c(C)nc3nc(CNC(=O)OC(C)(C)C)nn3c2C)cc1OC | nt | nt | nt | nt | 9% | nt
CCOc1ccc(-c2c(C)nn3c(C)c(C(=O)NCc4ccc(Cl)cc4)cnc23)cc1OCC | nt | nt | nt | nt | -8% | nt
SMILES | AmpC no deterg | AMA1-RON2 inh | Pf growth 96h | HCV inh | AmpC detergent | Pf growth 48h
CC(C)OCCCNC(=O)c1ccc(NS(C)(=O)=O)cc1 | -14% | -1% | 10µM* | -4% | -20% | -5%
Cc1ccc(C)c(Cn2c3ccccc3c3cnn(CC(=O)NCc4ccccn4)c(=O)c32)c1 | 141% | 19% | 12µM* | 11% | -1% | ?
CCOc1ccc(S(=O)(=O)N2c3ccccc3CC2C)cc1 (stereo unspecified) | -22% | 7% | nt | 8.9µM* | -3% | ?
Nc1ccccc1SC1CC(=O)N(Cc2ccccc2)C1=O (stereo unspecified) | -13% | 0% | -15% | 11% | 8% | 14%
CC(C)CN1C=C2C(=O)C(C)(OC(=O)C3CCCC3)C(=O)C=C2C=C1c1ccsc1 (stereo unspecified) | 25% | 9% | 10µM* | 6% | 0% | ?
CCC(CO)Oc1cc(NCc2ccccc2C(F)(F)F)c2ncn(C(C)C)c2c1 (stereo unspecified) | 92% | -19% | nt | 1.3µM* | nt | nt
CCc1nn2c(=O)cc(COC(=O)c3cccc(NC(=O)CCc4ccccc4)c3)nc2s1 | nt | nt | nt | nt | -3% | nt
COc1ccc(CNC(=O)CCCN2C(=O)c3cccnc3Oc3ccc(Cl)cc32)cc1 | nt | nt | nt | nt | 14% | nt
COc1ccc(OC)c(-c2cc(C(=O)NC(C)c3ccccc3)no2)c1 (stereo unspecified) | nt | nt | nt | nt | 12% | nt
COC(=O)c1ccc(CSc2nc3ccccc3c(=O)n2CC(C)C)o1 | -13% | 14% | ? | ? | 6% | -22%
O=C(Nc1ccccc1)N1CCN(c2ccc(F)cc2)CC1 | -22% | 33% | ? | 20% | 1% | 13µM*
COc1cc(NC(=O)CSc2nc3[nH]ncc3c(=O)n2-c2ccccc2C)cc(OC)c1OC | 2% | 1% | 6% | -11% | -10% | 10µM*
OC(CNCCc1ccccc1)c1ccccc1 (stereo unspecified) | -12% | 4% | 5.9µM* | 5% | ? | 5.9µM*
COC(=O)C1=C(c2cccc(C#N)c2)C[C@@H]2CC[C@H]1N2C(=O)NCCc1ccccc1 | 16% | 13% | ? | ? | 3% | ?
N=c1ccn(Cc2ccc(Cl)cc2Cl)cc1 | 7% | -3% | 1.5µM* | 2.8µM* | -6% | nt
CCCCOc1ccc(C(=O)N2CCCCCC2)cc1 | 23% | -10% | 12% | 6% | 3% | 42%

Source: PubChem
